Measurements from PubChem BioAssay (NCI).
The panel holds about 79,000 compounds, 15% with a hit somewhere; the sample as a whole holds those more often. Activity calls are given as the source filed them. Cut-off read from the data, not from the text of the source: active = growth inhibition above about 70%; inactive = the rest.

Experiments:
[1] = NCI Yeast Anticancer Drug Screen. Data for the rad52 strain (AID 147);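 note: 0% = growth of vehicle-treated control cultures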; conditions: S. cerevisiae rad52 mutant growth inhibition, active compounds read high
Method in brief: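 DNA repair-defective yeast; compound exposure; growth scored against vehicle controls.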

[2] = NCI Yeast Anticancer Drug Screen. Data for the wt1 strain (AID 149);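 note: 0% = growth of vehicle-treated wt1 cultures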; conditions: S. cerevisiae wt1 strain (SPY 50644) growth inhibition, active compounds read high
Method in brief: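 Compounds are added to wt1 yeast cultures. Growth is then measured. Inhibition is expressed relative to vehicle-treated controls.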

[3] = NCI Yeast Anticancer Drug Screen. Data for the rad50EPP+ strain (AID 151);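 note: 0% = growth of vehicle-treated control cultures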; conditions: S. cerevisiae rad50 mutant strain, active compounds read high
Method in brief: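 rad50EPP+ yeast treated with test compounds. Readout: growth vs vehicle control.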

[4] = NCI Yeast Anticancer Drug Screen. Data for the rad50 strain (AID 155);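 note: 0% = growth of vehicle-only cultures of the same strain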; conditions: S. cerevisiae rad50 strain growth inhibition, active compounds read high
Method in brief: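 Inhibition values express reduced yeast growth in compound-treated cultures relative to vehicle-treated controls.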

[5] = NCI Yeast Anticancer Drug Screen. Data for the mec2-1 strain (AID 157); conditions: S. cerevisiae mec2-1 strain, active compounds read high
Method in brief: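 Growth inhibition is read against vehicle-treated controls after compound exposure of the mec2-1 yeast strain, which is defective in DNA damage repair or cell cycle control.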

[6] = NCI Yeast Anticancer Drug Screen. Data for the rad14 strain (AID 159);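 note: 0% = growth of vehicle-treated control cultures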; conditions: S. cerevisiae rad14 strain growth inhibition, active compounds read high
Method in brief: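 A mutant yeast strain defective in DNA damage repair is treated with compound; inhibition of its growth is scored against untreated, vehicle-exposed cultures.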

[7] = NCI Yeast Anticancer Drug Screen. Data for the sgs1 mgt1 strain (AID 161);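 note: 0% = growth of cultures given vehicle only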; conditions: S. cerevisiae sgs1 mgt1 strain, active compounds read high
Method in brief: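 Growth of a repair-deficient yeast mutant was monitored after compound treatment and expressed as inhibition relative to vehicle-treated cultures.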

[8] = NCI Yeast Anticancer Drug Screen. Data for the CLN2oe strain (AID 163);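 note: 0% = growth of vehicle-only control cultures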; conditions: S. cerevisiae CLN2oe strain, active compounds read high
Method in brief: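 Compound-treated yeast; growth vs vehicle ctrl = % inhibition. Genetically altered strain (cell-cycle control).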

[9] = NCI Yeast Anticancer Drug Screen. Data for the cln2 rad14 strain (AID 165);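 note: 0% = growth equal to vehicle treated cultures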; conditions: S. cerevisiae cln2 rad14 strain, active compounds read high
Method in brief: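 Growth inhibition, relative to vehicle-treated controls, is the read-out. The test organism is a yeast strain with defined genetic alterations, cln2 rad14.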

[10] = NCI Yeast Anticancer Drug Screen. Data for the bub3 strain (AID 167); conditions: S. cerevisiae bub3 mutant strain, active compounds read high
Method in brief: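 Steps: expose the mutant yeast strain to compound; grow alongside vehicle-treated cultures; measure growth; express inhibition against the vehicle cultures.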

[11] = NCI Yeast Anticancer Drug Screen. Data for the wt2 strain (AID 169);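 note: 0% = growth of vehicle-treated yeast cultures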; conditions: S. cerevisiae wt2 strain growth inhibition, active compounds read high
Method in brief: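 Compound exposure of yeast; growth compared with vehicle controls; inhibition reported.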

[12] = NCI Yeast Anticancer Drug Screen. Data for the mlh1 strain (AID 171);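 note: 0% = growth of vehicle-treated control cultures of the same strain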; conditions: S. cerevisiae mlh1 strain growth inhibition, active compounds read high
Method in brief: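 Compounds are applied to a genetically altered yeast strain, and its growth is compared with that of vehicle-treated cultures to give percent inhibition.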

[13] = NCI Yeast Anticancer Drug Screen. Data for the sgs1 strain (AID 173);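 note: 0% = growth of vehicle-only control cultures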; conditions: S. cerevisiae sgs1 mutant, active compounds read high
Method in brief: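 Compounds applied to genetically altered yeast; growth compared with vehicle-treated cultures to give % inhibition.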

[14] = NCI Yeast Anticancer Drug Screen. Data for the mlh1 rad18 strain (AID 175); conditions: S. cerevisiae mlh1 rad18 strain growth inhibition, active compounds read high
Method in brief: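 Cells of a genetically altered yeast strain, deficient in DNA damage repair, were treated with compound. Their growth was then compared with that of vehicle-treated cultures to give inhibition.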

[15] = NCI Yeast Anticancer Drug Screen. Data for the rad18 strain (AID 177); conditions: S. cerevisiae rad18 mutant growth inhibition, active compounds read high
Method in brief: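 Compounds are applied to a repair-deficient yeast strain, and growth is compared with that of vehicle-treated cultures to give percent inhibition.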

[16] = at 5.0 µM (retest, dose inferred, filed as 0.5)
[17] = at 50.0 µM (retest, dose inferred, filed as 5.0)

Measured: growth inhibition

CCN(CC)CC(=O)c1ccc2cc(Cl)c3ccccc3c2c1
inactive: [1]; at 1.2 µM 14% | [1]; at 3.7 µM 30% | [2]; at 1.2 µM 6% | [2]; at 3.7 µM 17% | [3]; at 1.2 µM 68% | [4]; at 1.2 µM 9% | [4]; at 3.7 µM 18% | [4]; [16] 26% | [5]; at 1.2 µM 12% | [5]; at 3.7 µM 24% | [5]; [16] 26% | [6]; at 1.2 µM 6% | [6]; at 3.7 µM 13% | [7]; [16] 42% | [8]; at 1.2 µM 8% | [8]; at 3.7 µM 11% | [9]; [16] 6% | [10]; at 1.2 µM -4% | [10]; at 3.7 µM 3% | [10]; [16] 10% | [11]; at 1.2 µM 7% | [11]; at 3.7 µM 24% | [12]; at 1.2 µM 12% | [12]; at 3.7 µM 23% | [13]; at 1.2 µM 25% | [13]; at 3.7 µM 53% | [14]; [16] 48% | [15]; at 1.2 µM 20% | [15]; at 3.7 µM 42%
active: [1]; at 11.0 µM 99% | [1]; at 33.0 µM 98% | [1]; at 100.0 µM 98% | [2]; at 11.0 µM 99% | [2]; at 33.0 µM 98% | [2]; at 100.0 µM 98% | [3]; at 3.7 µM 85% | [3]; at 11.0 µM 98% | [3]; at 33.0 µM 98% | [3]; at 100.0 µM 98% | [4]; at 11.0 µM 98% | [4]; at 33.0 µM 98% | [4]; [17] 98% | [4]; at 50.0 µM 99% | [4]; at 100.0 µM 98% | [5]; at 11.0 µM 99% | [5]; at 33.0 µM 99% | [5]; [17] 99% | [5]; at 50.0 µM 99.2% | [5]; at 100.0 µM 99% | [6]; at 11.0 µM 99% | [6]; at 33.0 µM 99% | [6]; at 100.0 µM 99% | [7]; [17] 99% | [7]; at 50.0 µM 99.2% | [8]; at 11.0 µM 99% | [8]; at 33.0 µM 98% | [8]; at 100.0 µM 99% | [9]; [17] 99% | [9]; at 50.0 µM 99.2% | [10]; at 11.0 µM 98% | [10]; at 33.0 µM 98% | [10]; [17] 98% | [10]; at 50.0 µM 99.2% | [10]; at 100.0 µM 98% | [11]; at 11.0 µM 99% | [11]; at 33.0 µM 98% | [11]; at 100.0 µM 98% | [12]; at 11.0 µM 99% | [12]; at 33.0 µM 99% | [12]; at 100.0 µM 98% | [13]; at 11.0 µM 99% | [13]; at 33.0 µM 98% | [13]; at 100.0 µM 98% | [14]; [17] 98% | [14]; at 50.0 µM 99.2% | [15]; at 11.0 µM 99% | [15]; at 33.0 µM 98% | [15]; at 100.0 µM 98%

CCOP(=O)(OCC)/C(C#N)=C\c1cccc2ccccc12
inactive: [1]; at 1.2 µM -2% | [1]; at 3.7 µM -1% | [1]; at 11.0 µM 12% | [2]; at 1.2 µM 2% | [2]; at 3.7 µM 8% | [2]; at 11.0 µM 6% | [3]; at 1.2 µM 8% | [3]; at 3.7 µM 10% | [3]; at 11.0 µM 3% | [3]; at 33.0 µM 22% | [3]; at 100.0 µM 41% | [4]; at 1.2 µM -4% | [4]; at 3.7 µM 1% | [4]; [16] 14% | [4]; at 11.0 µM 22% | [5]; at 1.2 µM 4% | [5]; at 3.7 µM 16% | [5]; [16] -19% | [5]; at 11.0 µM 15% | [6]; at 1.2 µM -8% | [6]; at 3.7 µM -13% | [6]; at 11.0 µM -25% | [7]; [16] 53% | [8]; at 1.2 µM 13% | [8]; at 3.7 µM 2% | [8]; at 11.0 µM -7% | [8]; at 33.0 µM 59% | [9]; [16] 12% | [10]; at 1.2 µM -29% | [10]; at 3.7 µM -13% | [10]; [16] -3% | [10]; at 11.0 µM -41% | [11]; at 1.2 µM -6% | [11]; at 3.7 µM -2% | [11]; at 11.0 µM 2% | [12]; at 1.2 µM 11% | [12]; at 3.7 µM 10% | [12]; at 11.0 µM 17% | [13]; at 1.2 µM 22% | [13]; at 3.7 µM 23% | [13]; at 11.0 µM 43% | [14]; [16] -13% | [15]; at 1.2 µM 15% | [15]; at 3.7 µM 21% | [15]; at 11.0 µM 47%
active: [1]; at 33.0 µM 92% | [1]; at 100.0 µM 97% | [2]; at 33.0 µM 87% | [2]; at 100.0 µM 98% | [4]; at 33.0 µM 92% | [4]; [17] 90% | [4]; at 50.0 µM 85.7% | [4]; at 100.0 µM 98% | [5]; at 33.0 µM 85% | [5]; [17] 93% | [5]; at 50.0 µM 88.2% | [5]; at 100.0 µM 98% | [6]; at 33.0 µM 87% | [6]; at 100.0 µM 97% | [7]; [17] 90% | [7]; at 50.0 µM 89.2% | [8]; at 100.0 µM 98% | [9]; [17] 93% | [9]; at 50.0 µM 88.8% | [10]; at 33.0 µM 83% | [10]; [17] 95% | [10]; at 50.0 µM 89.2% | [10]; at 100.0 µM 97% | [11]; at 33.0 µM 82% | [11]; at 100.0 µM 98% | [12]; at 33.0 µM 89% | [12]; at 100.0 µM 98% | [13]; at 33.0 µM 93% | [13]; at 100.0 µM 99% | [14]; [17] 95% | [14]; at 50.0 µM 86.2% | [15]; at 33.0 µM 95% | [15]; at 100.0 µM 98%
